For assay [1], the target named is 5'-AMP-activated protein kinase catalytic subunit alpha-2 (Homo sapiens) (UniProt P54646). Conditions: at 1 µM.
Assay [2] concerns the target T1, NUAK family SNF1-like kinase 1 (Homo sapiens) (UniProt O60285).
T1 sequence (whole entry): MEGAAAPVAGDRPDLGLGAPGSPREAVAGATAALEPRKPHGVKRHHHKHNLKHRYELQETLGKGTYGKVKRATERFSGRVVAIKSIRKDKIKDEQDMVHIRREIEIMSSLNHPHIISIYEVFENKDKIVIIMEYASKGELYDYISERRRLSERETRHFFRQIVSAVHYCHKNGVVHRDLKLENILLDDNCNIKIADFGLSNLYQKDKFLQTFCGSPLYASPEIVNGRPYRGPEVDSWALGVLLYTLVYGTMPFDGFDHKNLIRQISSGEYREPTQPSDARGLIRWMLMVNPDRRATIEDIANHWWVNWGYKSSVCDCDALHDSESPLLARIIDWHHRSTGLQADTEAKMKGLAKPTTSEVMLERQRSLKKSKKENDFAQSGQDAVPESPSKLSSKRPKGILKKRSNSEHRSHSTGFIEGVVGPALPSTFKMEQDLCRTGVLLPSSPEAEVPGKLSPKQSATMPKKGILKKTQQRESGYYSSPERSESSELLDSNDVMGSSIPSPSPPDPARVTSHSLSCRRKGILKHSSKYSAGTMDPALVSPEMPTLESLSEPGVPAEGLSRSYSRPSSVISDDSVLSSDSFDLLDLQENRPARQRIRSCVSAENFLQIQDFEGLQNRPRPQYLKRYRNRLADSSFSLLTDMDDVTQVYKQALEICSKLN
To be noted: at 0.1 µM.

For assay [3], the target named is T1, NUAK family SNF1-like kinase 1 (Homo sapiens). Conditions: at 1 µM.
The target in assay [4] is T2, Serine/threonine-protein kinase BRSK1 (Homo sapiens) (UniProt Q8TDC3).
T2 sequence (whole entry): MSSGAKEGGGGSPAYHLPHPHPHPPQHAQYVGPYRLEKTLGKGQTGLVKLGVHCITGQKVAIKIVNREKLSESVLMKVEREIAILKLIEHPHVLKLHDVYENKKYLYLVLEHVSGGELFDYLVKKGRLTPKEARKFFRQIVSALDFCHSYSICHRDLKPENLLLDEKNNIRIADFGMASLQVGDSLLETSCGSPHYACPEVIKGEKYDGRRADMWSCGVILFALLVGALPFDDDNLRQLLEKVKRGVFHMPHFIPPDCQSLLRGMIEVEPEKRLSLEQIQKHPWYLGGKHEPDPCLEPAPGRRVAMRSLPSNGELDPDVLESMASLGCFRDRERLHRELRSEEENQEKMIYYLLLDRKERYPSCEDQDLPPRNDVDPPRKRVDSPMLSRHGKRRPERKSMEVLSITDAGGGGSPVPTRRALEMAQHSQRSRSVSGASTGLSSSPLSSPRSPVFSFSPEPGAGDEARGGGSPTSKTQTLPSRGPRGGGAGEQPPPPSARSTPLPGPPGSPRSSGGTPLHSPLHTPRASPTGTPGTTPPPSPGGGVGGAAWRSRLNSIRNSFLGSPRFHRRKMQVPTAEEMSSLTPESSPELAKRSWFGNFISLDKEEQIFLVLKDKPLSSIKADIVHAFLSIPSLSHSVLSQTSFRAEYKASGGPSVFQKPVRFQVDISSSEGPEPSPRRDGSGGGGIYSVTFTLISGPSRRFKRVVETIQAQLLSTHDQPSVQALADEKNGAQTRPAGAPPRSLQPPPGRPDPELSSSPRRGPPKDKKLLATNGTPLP
To be noted: at 0.1 µM.

Assay [5] deals with T2, Serine/threonine-protein kinase BRSK1 (Homo sapiens). Conditions: at 1 µM.
The target of assay [6] is T3, Serine/threonine-protein kinase BRSK2 (Homo sapiens) (UniProt Q8IWQ3).
T3 sequence (whole entry): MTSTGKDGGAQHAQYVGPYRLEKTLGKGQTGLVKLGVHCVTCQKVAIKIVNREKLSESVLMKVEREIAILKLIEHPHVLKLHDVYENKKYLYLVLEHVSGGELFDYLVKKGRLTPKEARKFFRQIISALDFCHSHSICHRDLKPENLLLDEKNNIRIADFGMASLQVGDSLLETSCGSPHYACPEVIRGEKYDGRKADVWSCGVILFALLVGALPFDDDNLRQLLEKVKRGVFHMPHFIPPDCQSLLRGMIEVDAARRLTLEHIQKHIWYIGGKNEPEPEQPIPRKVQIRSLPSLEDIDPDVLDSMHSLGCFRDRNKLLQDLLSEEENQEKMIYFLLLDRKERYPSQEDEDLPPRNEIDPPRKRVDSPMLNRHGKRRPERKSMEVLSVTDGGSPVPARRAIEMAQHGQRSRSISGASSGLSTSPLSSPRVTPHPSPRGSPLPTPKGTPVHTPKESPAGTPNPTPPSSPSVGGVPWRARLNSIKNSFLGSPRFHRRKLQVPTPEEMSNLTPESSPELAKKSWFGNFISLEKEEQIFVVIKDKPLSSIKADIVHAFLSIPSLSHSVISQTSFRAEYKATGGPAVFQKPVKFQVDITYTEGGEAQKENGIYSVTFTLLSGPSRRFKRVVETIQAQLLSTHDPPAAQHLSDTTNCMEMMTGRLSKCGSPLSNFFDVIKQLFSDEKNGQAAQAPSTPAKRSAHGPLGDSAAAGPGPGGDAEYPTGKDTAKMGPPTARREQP
To be noted: at 0.1 µM.

The target of assay [7] is T3, Serine/threonine-protein kinase BRSK2 (Homo sapiens). To be noted: at 1 µM.
The target of assay [8] is Calcium/calmodulin-dependent protein kinase type 1D (Homo sapiens) (UniProt Q8IU85). To be noted: at 0.1 µM.
Chain of Calcium/calmodulin-dependent protein kinase type 1D (Homo sapiens) (Q8IU85 whole entry, looked up): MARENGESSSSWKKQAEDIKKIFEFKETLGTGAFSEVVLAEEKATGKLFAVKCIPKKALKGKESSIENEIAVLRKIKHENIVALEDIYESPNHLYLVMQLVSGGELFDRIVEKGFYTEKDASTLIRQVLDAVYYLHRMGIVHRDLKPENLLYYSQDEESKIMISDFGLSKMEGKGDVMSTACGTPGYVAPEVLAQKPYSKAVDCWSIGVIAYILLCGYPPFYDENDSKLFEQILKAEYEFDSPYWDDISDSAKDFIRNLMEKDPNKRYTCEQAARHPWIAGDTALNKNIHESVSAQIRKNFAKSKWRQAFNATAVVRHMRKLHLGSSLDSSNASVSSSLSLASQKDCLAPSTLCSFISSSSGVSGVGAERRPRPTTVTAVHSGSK
Assay [9] has the same target. Conditions: at 1 µM.
The target in assay [10] is Calcium/calmodulin-dependent protein kinase type II subunit alpha (Homo sapiens) (UniProt Q9UQM7). To be noted: at 0.1 µM.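 Note: reported values are averages (mean inhibition of CAMK2A).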
Chain of Calcium/calmodulin-dependent protein kinase type II subunit alpha (Homo sapiens) (Q9UQM7 whole entry): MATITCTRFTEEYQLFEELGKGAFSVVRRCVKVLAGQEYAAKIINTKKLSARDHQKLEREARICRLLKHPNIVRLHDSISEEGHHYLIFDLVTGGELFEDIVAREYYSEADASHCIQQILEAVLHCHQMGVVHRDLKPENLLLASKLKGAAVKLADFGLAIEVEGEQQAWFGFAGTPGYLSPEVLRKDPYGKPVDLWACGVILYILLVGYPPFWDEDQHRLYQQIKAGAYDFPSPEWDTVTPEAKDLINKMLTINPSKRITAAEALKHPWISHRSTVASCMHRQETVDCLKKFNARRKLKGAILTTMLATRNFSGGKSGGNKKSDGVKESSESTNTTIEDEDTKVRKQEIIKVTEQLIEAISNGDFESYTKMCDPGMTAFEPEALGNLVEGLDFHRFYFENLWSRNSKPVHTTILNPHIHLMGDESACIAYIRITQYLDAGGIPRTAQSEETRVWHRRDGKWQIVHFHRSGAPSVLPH

Chain of 5'-AMP-activated protein kinase catalytic subunit alpha-2 (Homo sapiens) (P54646 whole entry, looked up): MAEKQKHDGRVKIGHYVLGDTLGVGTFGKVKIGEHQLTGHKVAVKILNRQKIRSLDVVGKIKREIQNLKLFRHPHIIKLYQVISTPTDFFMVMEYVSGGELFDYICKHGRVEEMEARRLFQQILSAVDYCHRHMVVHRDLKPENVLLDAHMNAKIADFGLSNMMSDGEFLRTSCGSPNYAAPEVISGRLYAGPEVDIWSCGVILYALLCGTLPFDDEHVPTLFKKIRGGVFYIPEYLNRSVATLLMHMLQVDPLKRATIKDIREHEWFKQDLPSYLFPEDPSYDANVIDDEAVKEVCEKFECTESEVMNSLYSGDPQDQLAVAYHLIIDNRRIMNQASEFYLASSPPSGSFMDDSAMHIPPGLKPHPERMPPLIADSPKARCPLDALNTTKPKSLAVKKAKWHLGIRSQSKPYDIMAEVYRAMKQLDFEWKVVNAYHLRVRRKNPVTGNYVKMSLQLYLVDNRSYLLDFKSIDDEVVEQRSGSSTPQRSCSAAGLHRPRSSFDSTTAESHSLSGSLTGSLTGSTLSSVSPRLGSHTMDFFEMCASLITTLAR

In the case of `Nc1ncc(-c2cccc(S(N)(=O)=O)c2)c2scc(-c3ccc(F)c(Cl)c3)c12`, the inhibition (as a rule, the relative decrease from the control value, in per cent) in assay [1] amounted to 4.34%; in assay [2], 0.82%; in [3] it was 2.44%; in assay [4], 1.61%; in [5], 5.62%; in assay [6], 3.28%. Also, the inhibition in assay [7] is 6.56%; in assay [8], 1.24%; in [9], 0.88%; in assay [10], 3.36%.

With `COc1ccc2[nH]c3c4[nH]c5ccc(OC)cc5c4c4c(c3c2c1)C(=O)NC4=O`, the inhibition in [1] came out at 51.6%; in assay [2] it was 78%; in [3], 77.3%; in [4], 71.3%; in [5], 102%; in [6], 92.2%. Moreover, the inhibition in [7] came out at 94.9%; in [8] it was 6.96%; in [9], 39.6%; in assay [10], 6.99%.

Take `CCn1c(-c2nonc2N)nc2cnc(Oc3cccc(NC(=O)c4ccc(N(C)C)cc4)c3)cc21`: the inhibition in assay [1] was found to be 10.1%; in assay [2], 3.21%; in assay [3] it was 18.7%; in [4] it was 1.7%; in assay [5], 3.54%; in assay [6] it was 2.26%. Besides, the inhibition came out at 2.76% in assay [7], 0.25% in assay [8], 2.17% in assay [9] and 0.79% in [10].

For the compound `COc1ccc(-c2nn3ncccc3c2-c2ccnc(Nc3ccc4c(c3)OCCO4)n2)cc1`, the inhibition in [1] is 0.38%; in assay [2], -0.71%; in assay [3], 2.67%; in assay [4], -0.94%; in assay [5], 2.44%; in [6] it was 0.33%. The inhibition in assay [7] stood at 1.64%; in assay [8] it was 9.78%; in assay [9], 0.03%; in assay [10] it was 0.38%.

Regarding `CS(=O)(=O)CCNCc1ccc(-c2ccc3ncnc(Nc4ccc(OCc5ccccc5)c(C(F)(F)F)c4)c3c2)o1`, the inhibition was 3.87% in [1]; -0.55% in assay [2]; -0.02% in assay [3]; 0.14% in assay [4]; 4.02% in [5]; 3.18% in assay [6]. Also, the inhibition came to 4.31% in assay [7], 0.11% in assay [8], 4.44% in assay [9] and 2.86% in [10].

With `COc1ccc(-c2oc3ncnc(N)c3c2-c2ccc(NC(=O)Nc3cc(C(F)(F)F)ccc3F)cc2)cc1`, the inhibition in assay [1] is 7.89%; in assay [2] it was 4.62%; in assay [3], 9.26%; in assay [4], 5.38%; in assay [5], 11.7%; in [6] it was 8.06%. Besides, the inhibition in assay [7] worked out at 13.9%; in assay [8] it was 1.06%; in assay [9], 11.9%; in [10], 4.73%.

As to `O=C(O[C@H]1CN[C@H](C#Cc2cc3ncnc(Nc4ccc(Cc5ccccc5)cc4)c3s2)C1)N1CCOCC1`, the inhibition in [1] was 1.84%; in assay [2], -3.65%; in assay [3], -2.64%; in [4], 0.3%; in assay [5], 2.86%; in assay [6], 1.6%. Further, the inhibition is 2.92% in assay [7], -0.64% in assay [8], -0.69% in assay [9] and 0.64% in [10].

Turning to `CCc1nn2ncccc2c1-c1ccnc(NC2CC2)n1`, the inhibition in [1] was 2.42%; in assay [2] it was -1.38%; in assay [3], 1.14%; in [4] it was 3.05%; in assay [5] it was 1.03%; in [6], 1.62%. Besides, the inhibition turned out to be 4.01% in [7], 1.12% in [8], 2.41% in assay [9] and 2.89% in assay [10].

Take `CCn1cc(-c2ccnc3[nH]ccc23)c(-c2cccc(NC(=O)Nc3ccc(OCc4ccccc4)cc3)c2)n1`: the inhibition in assay [1] is 2.24%; in assay [2], -0.37%; in assay [3] it was 1.67%; in [4], -0.66%; in [5] it was 3.32%; in assay [6], 1.2%. Besides, the inhibition in assay [7] came to 0.5%; in assay [8] it was 1.03%; in [9] it was 4.92%; in assay [10], 1.2%.

Take `CC(=O)NCc1cccc(C#Cc2cncnc2Nc2ccc(OCc3cccc(F)c3)c(Cl)c2)c1`: the inhibition is 3.37% in assay [1]; 3.47% in [2]; 1.8% in [3]; 1.85% in assay [4]; 3.55% in [5]; 1.29% in assay [6]. The inhibition was found to be 5.12% in [7], 0.67% in assay [8], 2.08% in [9] and 24.7% in assay [10].

`CN(C)CCOc1ccc(-c2nc(-c3ccncc3)c(-c3ccc4c(c3)CC/C4=N\O)[nH]2)cc1`: the inhibition in assay [1] is 2.75%; in [2], 1.23%; in assay [3], 8.79%; in assay [4], -0.13%; in [5], 1.11%; in [6], 0.6%. The inhibition in assay [7] worked out at 3.51%; in [8] it was 0.25%; in [9], 1.72%; in assay [10], 2.79%.

For the compound `COC(=O)Nc1nc2ccc(Oc3ccc(NC(=O)Nc4cccc(Cl)c4)cc3)cc2[nH]1`, the inhibition in assay [1] was 2.32%; in [2], 1.13%; in [3], -0.04%; in assay [4] it was -0.24%; in assay [5] it was -0.19%; in assay [6] it was 1.18%. Besides, the inhibition in assay [7] is 0.86%; in assay [8], 0.74%; in assay [9], 0.72%; in assay [10], -1.44%.

Take `CCn1c(-c2nonc2N)nc2c(C#CC(C)(C)O)ncc(OC3CCNCC3)c21`: the inhibition in [1] was 43.3%; in assay [2], 6.16%; in assay [3], 42.9%; in [4], 1.45%; in [5], 10.5%; in assay [6] it was 2.8%. Also, the inhibition came out at 19.2% in [7], 1.83% in assay [8], 8.97% in assay [9] and 3.85% in assay [10].

Turning to `N#Cc1c(NC(=O)CN2CCOCC2)sc2c1CCCC2`, the inhibition in [1] was 2.26%; in [2] it was 2.61%; in [3], 4.86%; in [4], 0.57%; in [5] it was 1.52%; in [6], 2.72%. For the same compound, the inhibition was 3.03% in assay [7], -0.19% in assay [8], 0.36% in assay [9] and 3.08% in [10].

Consider `COc1cccc(-c2c[nH]c3c(N/N=C/c4ccncc4)ncnc23)c1`, for which the inhibition in assay [1] was 7.68%; in [2], 4.85%; in [3], 38.5%; in assay [4], 3.83%; in assay [5], 21.4%; in assay [6], 4.82%. In addition, the inhibition in assay [7] was determined as 29.8%; in assay [8] it was 2.11%; in assay [9], 4.07%; in [10], 3.48%.

Take `CNC(=O)c1cncc(/C=C/c2ccccc2Cl)c1`: the inhibition is -0.38% in [1]; 4.61% in [2]; 4.26% in assay [3]; 0.56% in assay [4]; 8.62% in [5]; 0.31% in assay [6]. The inhibition was 8.91% in assay [7], 0.88% in assay [8], -1.08% in [9] and 1.53% in [10].

With `CCCN1CCC(c2ccc(Nc3nc(Nc4cc(F)ccc4C(N)=O)c4cc[nH]c4n3)c(OC)c2)CC1`, the inhibition came to 13.2% in assay [1]; 31.8% in assay [2]; 62.8% in assay [3]; 0.82% in assay [4]; 2.49% in assay [5]; 2.24% in assay [6]. Besides, the inhibition is 6.88% in assay [7], 22.9% in assay [8], 71.5% in assay [9] and 8.79% in assay [10].

The values above are taken from ChEMBL document CHEMBL1961873, “Compounds: GSK PKIS; Assays: Nanosyn kinase panel” (2012).
